From PubChem BioAssay (NCATS)
Inconclusive results are not listed. Active and inactive are the calls of the source. The call rests on the fitted dose curve; in most records, active means well fitted curve in the direction sought with a large enough effect; inconclusive means small, poorly fitted or top-dose-only effect, or another doubt; inactive means no such curve, though single readings can be large; an effect the other way counts as inactive or inconclusive.

Tests used:
[1] = target: Cellular tumor antigen p53 (Homo sapiens) (UniProt P04637); experiment: Primary qHTS for small molecule compounds that upregulate eGFP-tagged delta133p53alpha (in N-terminal) cells. (AID 2060322); conditions: NCI-H358 eGFP-delta133p53alpha fluorescence, 24 h; activation: hits give high values;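 further: 0% = DMSO vehicle and 100% = reference activator; nearly all actives have a fitted effect of over 75% in size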
Sequence of Cellular tumor antigen p53 (Homo sapiens) (P04637 whole entry, looked up): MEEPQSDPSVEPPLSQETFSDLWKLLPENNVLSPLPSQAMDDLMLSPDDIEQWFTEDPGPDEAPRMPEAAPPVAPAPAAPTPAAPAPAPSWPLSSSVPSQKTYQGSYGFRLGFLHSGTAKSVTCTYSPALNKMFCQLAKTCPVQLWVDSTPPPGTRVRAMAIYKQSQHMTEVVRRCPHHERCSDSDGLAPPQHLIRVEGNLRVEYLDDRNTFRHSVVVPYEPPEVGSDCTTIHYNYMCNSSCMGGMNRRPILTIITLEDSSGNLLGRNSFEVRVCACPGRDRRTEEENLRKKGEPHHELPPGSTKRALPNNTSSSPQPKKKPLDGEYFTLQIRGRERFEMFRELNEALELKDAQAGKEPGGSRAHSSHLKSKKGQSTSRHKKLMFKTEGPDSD
Summary of the method: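 NCI-H358 cells pre-induced 24 h with 10 ng/ml doxycycline to express N-terminal eGFP-delta133p53alpha, then dosed 24 h at 37C without doxycycline; fixed, Hoechst-stained, GFP intensity by laser scanning cytometry, normalized to DMSO (0%) and 57.5 uM 5-azacytidine (100%).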

[2] = target: Aldehyde dehydrogenase, mitochondrial (Homo sapiens) (UniProt P05091); experiment: qHTS for Inhibitors of the Aldehyde Dehydrogenase Family (ALDH2) Primary screen (AID 2061308); conditions: ALDH2 enzyme inhibition qHTS, 1536-well; series mostly up to 56 µM;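 further: plate controls were vehicle for no effect and reference inhibitor for full effect; nearly all actives have a fitted effect of over 55% in size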
[3] = target: Retinaldehyde dehydrogenase 3 (Homo sapiens) (UniProt P47895); experiment: qHTS for Inhibitors of the Aldehyde Dehydrogenase Family (ALDH1A3) Primary screen (AID 2061315); conditions: ALDH inhibition qHTS; series mostly up to 56 µM;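 further: plate controls were DMSO vehicle for no effect and reference inhibitor for full effect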

O=C(CCC1CCN(Cc2ccccc2)CC1)c1ccc2c(c1)NCCCC2
inactive: activation [1] 6.33% | Potency [2] | Potency [3]

C[C@@]12CC3(S(=O)(=O)O)OC(O1)[C@]1(COC(=O)c4ccccc4)[C@H]3C[C@]21O[C@@H]1O[C@H](CO)[C@@H](O)[C@H](O)[C@H]1O
inactive: activation [1] 14.5% | Potency [2] | Potency [3]

CC1(C)CCCC2(C)C1C(O)C=C(CO)C2(O)C(=O)O (stereo unspecified)
inactive: activation [1] -13.7% | Potency [2] | Potency [3]

CCC(CCO[C@@H]1O[C@H](CO[C@H]2OC[C@](O)(CO)[C@H]2O)[C@@H](O)[C@H](O)[C@H]1O)C(C)(C)O (stereo partly specified)
inactive: activation [1] -6.87% | Potency [2] | Potency [3]

C[C@@H]1O[C@@H](OC(=O)Cc2ccccc2)[C@H](O)[C@H](O)[C@H]1O
inactive: activation [1] 17% | Potency [2] | Potency [3]

C=C1C(=O)O[C@H]2[C@H]1[C@@H](OC(=O)C(C)CO)C[C@@]1(C)[C@H](O)CCC(=O)[C@H]21 (stereo partly specified)
inactive: activation [1] -11.5% | Potency [2] | Potency [3]

C[C@@H]1C[C@H](C)CN(CCC(=O)Nc2ccc(Br)cc2)C1
inactive: activation [1] 13.4% | Potency [2] | Potency [3]

C=C1C(OC2OC(CO)C(O)C(O)C2O)CC2C(C)(C)C(O)CCC2(C)C1CC/C(C)=C\COC(=O)CC(=O)O (stereo unspecified)
inactive: activation [1] 0.763% | Potency [2] | Potency [3]

CNc1nc(Cc2ccccc2)nc2c1CCNC[C@@H]2C
inactive: activation [1] 19% | Potency [2] | Potency [3]

COc1c2c(c(C)c3c1C(=O)OC3)O[C@@]1(C)C[C@@H](O)[C@]34O[C@](OC)(CC[C@]3(C)[C@H]1C2)OC4(C)C
inactive: activation [1] -1.53% | Potency [2] | Potency [3]

CC(=O)NC[C@H]1CN(c2ccc(N3CCN(C(=O)CO)CC3)c(F)c2)C(=O)O1
inactive: activation [1] 11.6% | Potency [2] | Potency [3]

CC(C)c1cc(C(=O)N2CC[C@@H](NC(=O)C3CC3)C2)n[nH]1
inactive: activation [1] -7.67% | Potency [2] | Potency [3]

CC(=O)OCC1(O)CCC2C(COC3OC(CO)C(O)C(O)C3OC(=O)/C=C/c3ccc(O)cc3)=COC(OC(=O)CC(C)C)C21 (stereo unspecified)
inactive: activation [1] 11.5% | Potency [2] | Potency [3]

CC1(C)COC(=O)[C@@H]1O[C@@H]1O[C@H](CO)[C@@H](O)[C@H](O)[C@H]1O
inactive: activation [1] -11.6% | Potency [2] | Potency [3]

CC1OC(OC2CCC3(C)C(CCC4(C)C3CC=C3C5CC(C)(C)CCC5(C(=O)OC5OC(CO)C(O)C(O)C5O)CCC34C(=O)O)C2(C)C)C(O)C(O)C1O (stereo unspecified)
inactive: activation [1] 0.763% | Potency [2] | Potency [3]

CC1=COC(OC2OC(CO)C(O)C(O)C2O)C2C(CO)CC(OC(=O)/C=C/c3ccc(O)cc3)C12 (stereo unspecified)
inactive: activation [1] -9.16% | Potency [2] | Potency [3]

CC(=O)NC(C(=O)OC1CCC(C)(C)C2CC=C3C(=O)OCC3C12C)C(C)C (stereo unspecified)
inactive: activation [1] 9.16% | Potency [2] | Potency [3]

C=CC(C)(CC/C=C(\C)C(=O)OC)OC1OC(COC(=O)CC(C)(O)CC(=O)O)C(O)C(O)C1O (stereo unspecified)
inactive: activation [1] -3.05% | Potency [2] | Potency [3]

C=C1CCc2occ(C)c2[C@H]2[C@H]1[C@@]13O[C@@]1(C[C@@H](C)[C@H]3OC(C)=O)[C@H]1O[C@@]21C
inactive: activation [1] -19.6% | Potency [2] | Potency [3]

C[C@@H]1C[C@H]2[C@@H]3CCC4=CC(=O)C=C[C@]4(C)[C@@]3(F)[C@@H](O)C[C@]2(C)[C@@]1(O)C(=O)COP(=O)(O)O
inactive: activation [1] -5.67% | Potency [2] | Potency [3]

CC1(C)CC23[C@@H]4CC(=O)[C@@H]2COC(=O)[C@@H]3CC[C@H]41
inactive: activation [1] -5.36% | Potency [2] | Potency [3]

O=C1CC[C@H](C(=O)N2CCCCC2)N1
inactive: activation [1] -6.33% | Potency [2] | Potency [3]

O=C(NCCCc1ccccc1)c1cccc(-c2cc(O)c3ncccc3c2)c1
inactive: activation [1] 7.67% | Potency [2] | Potency [3]

COc1cc(O)cc2c1C(=O)OC(C)C2 (stereo unspecified)
inactive: activation [1] -13% | Potency [2] | Potency [3]

COC(=O)c1[nH]c(=O)c2ccccc2c1-c1ccc[nH]1
inactive: activation [1] -11.6% | Potency [2] | Potency [3]

COc1cc(C(C)=O)c(OC)c2c1OC(C)(C)C=C2
inactive: activation [1] 6.25% | Potency [2] | Potency [3]

CC1(C)CCC2(C(=O)OC3OC(COC4OC(CO)C(O)C(O)C4O)C(O)C(O)C3O)CCC3(C)C(=CCC4C5(C)CCC(OC6OCC(O)C(O)C6O)C(C)(C)C5CCC43C)C2C1O (stereo unspecified)
inactive: activation [1] -11.5% | Potency [2] | Potency [3]
